The entries come from a sample that favours hits as a whole.
YopH PTP inh: inhibitors of Yersinia enterocolitica YopH tyrosine phosphatase; hit rate 0.16% among 140,000; inhibition, % (no concentration beside the values); fluorescence Ex485/Em525; in the data active = inhibition above about 50%
RmlCD inh 1536: M. tuberculosis RmlC/RmlD inhibition. RmlC+RmlD coupled enzyme assay, percent inhibition; primary screen in compound mixtures. P9WH09+P9WH11. inhibition, % at 3.6 µM. hit rate 0.03% among 160,000; in the data active = inhibition mostly above about 34%, no sharp cut-off
Target sequence (P9WH09 whole entry, looked up): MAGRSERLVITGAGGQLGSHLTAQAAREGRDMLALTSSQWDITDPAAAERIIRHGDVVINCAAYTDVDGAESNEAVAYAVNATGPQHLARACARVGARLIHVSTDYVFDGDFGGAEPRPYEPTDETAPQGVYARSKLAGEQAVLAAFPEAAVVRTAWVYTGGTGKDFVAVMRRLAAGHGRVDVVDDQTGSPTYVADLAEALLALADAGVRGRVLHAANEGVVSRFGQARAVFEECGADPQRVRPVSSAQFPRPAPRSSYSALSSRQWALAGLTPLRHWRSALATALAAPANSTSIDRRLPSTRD
Target sequence (P9WH11 whole entry, looked up): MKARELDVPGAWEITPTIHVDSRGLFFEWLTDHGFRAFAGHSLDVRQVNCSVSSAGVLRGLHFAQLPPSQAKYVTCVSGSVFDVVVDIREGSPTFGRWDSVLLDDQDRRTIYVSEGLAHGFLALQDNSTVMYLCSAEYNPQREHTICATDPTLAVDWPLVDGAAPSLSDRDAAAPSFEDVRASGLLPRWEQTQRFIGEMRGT
Active calls of the source: *.

`COc1cccc(-c2nnc(SCC3CNC(=O)O3)n2-c2ccc(Cl)cc2)c1` (stereo not drawn) gave YopH PTP inh -30.8 and RmlCD inh 1536 -7.8.
CCOc1ccccc1N1CSC2=C(C#N)C(c3c(OC)ccc4ccccc34)CC(=O)N2C1 (stereo not drawn) was read as YopH PTP inh 89.8*.
`NC(=O)c1ccc(N=Cc2ccc([N+](=O)[O-])s2)cc1` gave YopH PTP inh 92.0*.
`O=C(c1ccco1)[C@@H]1[C@@H]2C(=O)N(c3ccc(Br)cc3)C(=O)[C@@H]2C2c3ccccc3C=CN21` (stereo partly drawn) gave YopH PTP inh 88.0*.
Screening CCCCCCCC1=CC2=CC(=O)C(C)(OC(C)=O)C(=O)C2=CN1CCc1ccccc1 (stereo not drawn) returned YopH PTP inh 50.4*.
For CC(C)=CCN1CCN(Cc2ccc(Sc3nncn3C)o2)CC1CCO (stereo not drawn) the results were RmlCD inh 1536 3.7.
COc1ccc(N2CSC3=C(C#N)C(c4cc(OC)ccc4OC)CC(=O)N3C2)c(OC)c1 (stereo not drawn) was read as YopH PTP inh 69.4* and RmlCD inh 1536 9.1.
`CCSc1nnc(NC(=O)c2ccccc2C)s1` gave RmlCD inh 1536 1.6.
For CC(=O)[C@H]1[C@@H]2C(=O)N(c3cccc(Cl)c3)C(=O)[C@@H]2[C@H]2c3ccccc3C=CN21 the results were YopH PTP inh 67.0* and RmlCD inh 1536 -5.7.
`CC(Oc1cc(Cl)ccc1Cl)C(=O)N/N=C\c1ccnn1C` (stereo not drawn) gave YopH PTP inh -17.2.
`Cc1ccc(C2CC(=O)Oc3cc(O)ccc32)cc1` (stereo not drawn) gave YopH PTP inh -14.5.
COc1ccc2c(c1OC)C(=O)OC2C1c2c(cc3c(c2OC)OCO3)CCN1C (stereo not drawn) was read as YopH PTP inh -19.6 and RmlCD inh 1536 18.7.
Screening Cc1cccn2c(=O)c3cc(C(=O)NCC4CCCO4)c(=N)n(CCN4CCOCC4)c3nc12 (stereo not drawn) returned YopH PTP inh -19.6.
COc1ccccc1Nc1nc(N)nc(CSC(=S)N2CCCCC2C)n1 (stereo not drawn) was read as YopH PTP inh -31.1 and RmlCD inh 1536 -8.1.
CCN(CC)CCCNC(=O)Cc1c(C(=O)O)n(C)c2ccccc12 was read as YopH PTP inh 52.1* and RmlCD inh 1536 26.1.
`COc1ccc(C)cc1S(=O)(=O)N1CCC(C(=O)N2CCN(C)CC2)CC1` gave YopH PTP inh -16.1.
Screening Nc1cc2nsnc2cc1Br returned YopH PTP inh 99.6* and RmlCD inh 1536 -4.2.
For Cc1cc(C)cc(-n2cc(C(=O)O)c(=O)cc2C)c1 the results were RmlCD inh 1536 10.9.
`CCN1Cc2c(/C=C/c3ccccc3)nc3ccc(OC)cc3c2N(c2cccc(Cl)c2)C1` gave RmlCD inh 1536 -3.8.
Screening CCNC(=O)c1cc2c(=O)n3cccc(C)c3nc2n(CCc2ccccc2)c1=N returned YopH PTP inh -13.6 and RmlCD inh 1536 32.2*.
COc1ccc(OC)c(NC(=O)c2cc(-c3ccc(C)cc3O)n[nH]2)c1 was read as YopH PTP inh 91.6* and RmlCD inh 1536 8.0.
For COc1ccc(N2CSC3=C(C#N)C(c4ccc(OC)c(OC)c4)CC(=O)N3C2)c(OC)c1 (stereo not drawn) the results were YopH PTP inh 59.9*.
Screening CCOC(=O)NC(=O)/C(C#N)=C(/C)N(C)C returned RmlCD inh 1536 7.3.
C=CCOC(=O)C1=C(C)NC(=O)NC1/C=C/c1ccccc1 (stereo not drawn) was read as YopH PTP inh -41.3.
For CN(C)c1cc(-c2ccc([N+](=O)[O-])cc2)oc(=O)c1Cl the results were RmlCD inh 1536 -9.9.
`Cc1cc(OC(=O)c2c(F)cc(F)cc2F)nc(C)n1` gave RmlCD inh 1536 33.7.
For CCOC(=O)Cn1nc(C)c(NC(=O)c2ccc(Cl)c([N+](=O)[O-])c2)c1C the results were RmlCD inh 1536 8.5.
For Cc1cc(C(F)(F)F)nn1CC(=O)N(C)C1CCCCC1 the results were YopH PTP inh 1.4.
Screening CCOc1ccc(N2C(=O)Nc3ccccc3C2(O)C(=O)N2CCN(c3ccccn3)CC2)cc1 (stereo not drawn) returned RmlCD inh 1536 -6.4.
Cc1nnc(SCC(=O)NC(=O)Nc2ccc3c(c2)OCCO3)n1N was read as RmlCD inh 1536 -4.7.
For COc1ccccc1-c1c(C)oc2cc(OCC(=O)OCc3ccccc3)ccc2c1=O the results were YopH PTP inh -0.5 and RmlCD inh 1536 4.8.
Cc1nnsc1-c1nnc(SCC(=O)c2ccccc2)n1C1CC1 was read as RmlCD inh 1536 42.7.
Cc1ccc(NC(=S)N/N=C/c2ccc([N+](=O)[O-])s2)cc1 was read as YopH PTP inh -22.7 and RmlCD inh 1536 -7.8.
`N#Cc1ccccc1Cn1cc(C#N)c2ccccc21` gave YopH PTP inh 50.6*.
CCN(CC(=O)Nc1c(F)cccc1F)C(=O)COc1ccc2c(C)cc(=O)oc2c1 was read as RmlCD inh 1536 -10.8.
Screening C=CCOC(=O)C1=C(C)NC2(O)c3ccccc3C(=O)C12O (stereo not drawn) returned YopH PTP inh 77.6* and RmlCD inh 1536 10.3.
`N#CC1=C(N)OC2=C(C(=O)CCC2)[C@]12C(=O)N(CC(N)=O)c1ccccc12` gave YopH PTP inh -50.3.
`CCCCC1=CC2=CC(=O)C(C)(OC(=O)CC)C(=O)C2=CN1Cc1ccc2c(c1)OCO2` (stereo not drawn) gave RmlCD inh 1536 17.7.
`CC(=O)c1c(C)[nH]c(C(=O)NCc2ccco2)c1C` gave RmlCD inh 1536 22.6.
Screening Cc1cc(N2CCCc3ccccc32)n2ncnc2n1 returned YopH PTP inh -4.8 and RmlCD inh 1536 5.9.
Screening O=C(c1ccco1)N1CCN(CC(=O)N2CCCc3c2c(=O)oc2ccc(O)cc32)CC1 returned YopH PTP inh 52.6* and RmlCD inh 1536 13.1.
COc1ccc(-c2cc(C(=O)O)c3c(C)nn(-c4ccccn4)c3n2)cc1 was read as YopH PTP inh -9.4.
`CCNc1nc2c(c(=O)[nH]c(=O)n2C)n1Cc1ccc(F)cc1` gave YopH PTP inh -13.7 and RmlCD inh 1536 -8.3.
For C#CCn1cc(C=C2C(=O)c3ccccc3C2=O)c2ccccc21 the results were YopH PTP inh 50.8* and RmlCD inh 1536 24.6.
`CN1CCc2c(sc3c2C(=O)NC(c2cccc(OC(=O)c4cccs4)c2)N3)C1` (stereo not drawn) gave YopH PTP inh 72.1* and RmlCD inh 1536 5.6.
Screening O=C(O)c1cccc(NC2=C(Cl)C(=O)c3ccccc3C2=O)c1 returned RmlCD inh 1536 -2.5.
O=C1CCCC2=C1C1(O)C(=O)c3ccccc3C1(O)O2 (stereo not drawn) was read as YopH PTP inh 98.8* and RmlCD inh 1536 10.2.
`O=C(NCc1ccccc1)C1CCCN1S(=O)(=O)c1cccc2cccnc12` (stereo not drawn) gave YopH PTP inh 80.2*.

High-throughput results: PubChem, several laboratories
